Assay results from the supplement of paper PMC10849652.
Targets with a hit are over-represented here; the source holds about 8,800 in all. About 0.5% of all pairs of compound and target were hits. Unmarked numbers belong to inactive results.

Key:
Test in all cases: log2 fold change, soluble protein after heating vs DMSO (PISA); higher = thermal stabilisation; K562 lysate, 10 uM; active = over 0.2 and 3.5 SD of the protein, either way, in both replicates (recomputed)
[1] = compound: C#Cc1cccc(Nc2ncnc3cc(OCCOC)c(OCCOC)cc23)c1 [erlotinib]
Procedure, shortened: (§1)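 Pellets of K562 cells were dounce-homogenised in PBS pH 7.4 with 1 mM MgCl2, and the crude extract was held at 1 mg/mL protein for a 30 min treatment with 10 μM compound. Aliquots were heated for 3 min over 48°C-58°C and pooled before NP-40 was added to 0.5% at 4°C. The supernatant from 21,000xg for 90 min was quantified by TMTpro 16plex LC-MS/MS with channel sums equalised. Values are reported from duplicates as log-two fold change in thermal stability relative to solvent controls.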

[2] = compound: C/C(=N\NC(=O)C1=CC(=CC=C1)S(=O)(=O)N2CCOCC2)/C3=C(C=CC(=C3)Cl)O
Procedure, shortened: as §1

[3] = compound: C1=CC(=CC=C1C2=NC3=C(N2)C=C(C=C3)C(=O)N)OC4=CC=C(C=C4)Cl
Procedure, shortened: as §1

[4] = compound: C1=CC2=C(C=CC(=C2)/C=C\3/C(=O)NC(=NCC4=CC=CS4)S3)N=C1
Procedure, shortened: as §1

[5] = compound: C1=CC2=NC=CN=C2C=C1/C=C/3\C(=O)NC(=O)S3
Procedure, shortened: as §1

[6] = compound: C1=CC=C(C=C1)C2=NC(=C(N2)C3=CC=NC=C3)C4=CC(=C(C=C4)Cl)O
Procedure, shortened: as §1

[7] = compound: C1=CC=C2C(=C1)C3=NNC4=CC=CC(=C43)C2=O
Procedure, shortened: as §1

[8] = compound: C1CCN(C1)C(=O)NC2=CC=CC(=C2)NC3=NC=C(C(=N3)NCCC4=CN=CN4)Br
Procedure, shortened: as §1

[9] = compound: C1CN(CCC1(CC2=CC=C(C=C2)Cl)N)C3=NC=NC4=C3C=CN4
Procedure, shortened: as §1

[10] = compound: C1COCCN1CCN2C3=CC=CC=C3N=C2NC(=O)C4=CC(=CC=C4)[N+](=O)[O-] [IRAK-1-4 Inhibitor I]
Procedure, shortened: as §1

[11] = compound: C=CC(=O)N1CCC[C@@H](n2nc(-c3ccc(Oc4ccccc4)cc3)c3c(N)ncnc32)C1 [ibrutinib]
Procedure, shortened: as §1

[12] = compound: CC(=O)c1cnc2ccc(-c3cc(Cl)c(O)c(Cl)c3)nc2c1N[C@H]1CC[C@H](CN(C)C)CC1
Procedure, shortened: as §1

[13] = compound: CC(C)(C)Cn1c(N)nc2ccc(-c3[nH]c(C(C)(C)C)nc3-c3ccc(F)cc3)nc21 [ralimetinib]
Procedure, shortened: as §1

[14] = compound: CC(C)(O)CC(=O)NCCn1ccc2ncnc(Nc3ccc(Oc4cccc(C(F)(F)F)c4)c(Cl)c3)c21
Procedure, shortened: as §1

[15] = compound: CC(C)C1=C2N=C(C=C(N2N=C1)NCC3=CC=CC=C3)NCCCCCCN
Procedure, shortened: as §1

[16] = compound: CC1=C(C(CC(=O)N1)C2=CC=C(C=C2)C(F)(F)F)C(=O)NC3=C(C=C4C(=C3)C=NN4)F
Procedure, shortened: as §1

[17] = compound: CC1=C(C2=C(C=C1)C(=O)C3=CC=CC=C3N2CCCN)C
Procedure, shortened: as §1

[18] = compound: CC1=C(C=C(C=C1)NC(=O)C2=CC(=CC=C2)C(C)(C)C#N)NC3=CC4=C(C=C3)N=CN(C4=O)C
Procedure, shortened: as §1

[19] = compound: CC1=C(C=C(C=C1)NC(=O)C2=CC(=CC=C2)N(C)C)NC(=O)C3=CC=C(C=C3)O
Procedure, shortened: as §1

[20] = compound: CC1=CC=C(C=C1)SC2=C3C=C(SC3=CN=C2)C(=O)N
Procedure, shortened: as §1

Sequence of UniProt P52789 (P52789 whole entry, looked up): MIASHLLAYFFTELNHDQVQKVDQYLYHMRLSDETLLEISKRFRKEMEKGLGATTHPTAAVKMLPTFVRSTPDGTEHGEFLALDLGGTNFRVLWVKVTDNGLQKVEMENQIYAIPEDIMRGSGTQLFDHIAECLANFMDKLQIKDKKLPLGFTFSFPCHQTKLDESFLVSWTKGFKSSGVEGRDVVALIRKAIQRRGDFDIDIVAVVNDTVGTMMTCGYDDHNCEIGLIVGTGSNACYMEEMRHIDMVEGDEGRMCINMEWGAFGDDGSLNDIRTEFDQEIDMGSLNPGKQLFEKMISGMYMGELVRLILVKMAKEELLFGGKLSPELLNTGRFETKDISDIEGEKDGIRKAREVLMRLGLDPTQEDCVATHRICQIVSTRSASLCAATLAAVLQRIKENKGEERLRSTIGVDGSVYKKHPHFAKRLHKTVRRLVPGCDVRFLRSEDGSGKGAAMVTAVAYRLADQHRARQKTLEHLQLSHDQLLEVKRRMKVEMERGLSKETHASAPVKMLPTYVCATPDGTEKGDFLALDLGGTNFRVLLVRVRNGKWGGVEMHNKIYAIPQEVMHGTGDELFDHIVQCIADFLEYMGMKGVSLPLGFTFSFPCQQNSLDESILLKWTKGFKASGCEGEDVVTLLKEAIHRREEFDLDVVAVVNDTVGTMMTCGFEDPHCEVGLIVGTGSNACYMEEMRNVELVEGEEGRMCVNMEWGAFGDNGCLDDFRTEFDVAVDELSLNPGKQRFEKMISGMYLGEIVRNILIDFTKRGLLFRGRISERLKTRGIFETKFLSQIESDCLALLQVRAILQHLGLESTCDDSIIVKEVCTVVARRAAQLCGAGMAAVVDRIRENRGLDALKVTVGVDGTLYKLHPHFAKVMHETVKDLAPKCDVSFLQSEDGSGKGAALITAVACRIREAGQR
Sequence of UniProt Q9H1B7 (Q9H1B7 whole entry, looked up): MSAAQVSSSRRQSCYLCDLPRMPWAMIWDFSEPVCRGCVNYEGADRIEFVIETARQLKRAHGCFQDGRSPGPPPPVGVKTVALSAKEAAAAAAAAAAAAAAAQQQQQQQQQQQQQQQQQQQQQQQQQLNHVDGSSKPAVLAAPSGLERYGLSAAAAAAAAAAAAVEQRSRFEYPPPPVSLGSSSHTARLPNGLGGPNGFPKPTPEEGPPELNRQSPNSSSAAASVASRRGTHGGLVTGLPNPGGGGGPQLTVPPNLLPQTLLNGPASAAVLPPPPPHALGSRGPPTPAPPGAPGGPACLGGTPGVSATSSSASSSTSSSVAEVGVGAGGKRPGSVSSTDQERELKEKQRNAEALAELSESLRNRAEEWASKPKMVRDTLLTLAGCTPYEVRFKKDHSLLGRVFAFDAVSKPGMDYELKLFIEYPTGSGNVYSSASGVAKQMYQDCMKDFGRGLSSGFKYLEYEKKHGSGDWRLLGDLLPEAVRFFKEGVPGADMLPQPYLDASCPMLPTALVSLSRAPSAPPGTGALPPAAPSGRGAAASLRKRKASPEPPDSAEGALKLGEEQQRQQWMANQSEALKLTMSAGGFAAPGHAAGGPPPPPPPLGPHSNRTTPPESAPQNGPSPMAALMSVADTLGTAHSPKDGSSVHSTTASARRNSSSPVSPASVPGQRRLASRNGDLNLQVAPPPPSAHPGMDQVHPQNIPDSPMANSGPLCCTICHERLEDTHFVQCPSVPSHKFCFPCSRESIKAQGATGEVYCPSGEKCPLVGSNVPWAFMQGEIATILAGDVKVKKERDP
Sequence of UniProt Q8WVV9 (Q8WVV9 whole entry, looked up): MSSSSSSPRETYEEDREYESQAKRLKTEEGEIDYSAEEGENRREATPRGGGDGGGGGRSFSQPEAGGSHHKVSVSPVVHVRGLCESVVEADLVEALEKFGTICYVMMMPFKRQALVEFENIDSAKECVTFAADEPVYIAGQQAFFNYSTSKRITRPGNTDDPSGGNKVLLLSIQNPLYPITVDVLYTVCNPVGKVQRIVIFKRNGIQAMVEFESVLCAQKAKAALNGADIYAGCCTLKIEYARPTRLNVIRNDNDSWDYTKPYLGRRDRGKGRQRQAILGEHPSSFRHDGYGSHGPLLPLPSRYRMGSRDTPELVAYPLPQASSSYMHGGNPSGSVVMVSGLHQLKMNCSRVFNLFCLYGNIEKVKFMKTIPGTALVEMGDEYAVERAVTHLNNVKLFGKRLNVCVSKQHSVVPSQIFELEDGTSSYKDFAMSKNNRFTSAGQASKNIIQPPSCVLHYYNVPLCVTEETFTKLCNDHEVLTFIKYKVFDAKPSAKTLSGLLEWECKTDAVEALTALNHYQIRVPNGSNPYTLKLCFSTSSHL
Sequence of UniProt P41229 (P41229 whole entry, looked up): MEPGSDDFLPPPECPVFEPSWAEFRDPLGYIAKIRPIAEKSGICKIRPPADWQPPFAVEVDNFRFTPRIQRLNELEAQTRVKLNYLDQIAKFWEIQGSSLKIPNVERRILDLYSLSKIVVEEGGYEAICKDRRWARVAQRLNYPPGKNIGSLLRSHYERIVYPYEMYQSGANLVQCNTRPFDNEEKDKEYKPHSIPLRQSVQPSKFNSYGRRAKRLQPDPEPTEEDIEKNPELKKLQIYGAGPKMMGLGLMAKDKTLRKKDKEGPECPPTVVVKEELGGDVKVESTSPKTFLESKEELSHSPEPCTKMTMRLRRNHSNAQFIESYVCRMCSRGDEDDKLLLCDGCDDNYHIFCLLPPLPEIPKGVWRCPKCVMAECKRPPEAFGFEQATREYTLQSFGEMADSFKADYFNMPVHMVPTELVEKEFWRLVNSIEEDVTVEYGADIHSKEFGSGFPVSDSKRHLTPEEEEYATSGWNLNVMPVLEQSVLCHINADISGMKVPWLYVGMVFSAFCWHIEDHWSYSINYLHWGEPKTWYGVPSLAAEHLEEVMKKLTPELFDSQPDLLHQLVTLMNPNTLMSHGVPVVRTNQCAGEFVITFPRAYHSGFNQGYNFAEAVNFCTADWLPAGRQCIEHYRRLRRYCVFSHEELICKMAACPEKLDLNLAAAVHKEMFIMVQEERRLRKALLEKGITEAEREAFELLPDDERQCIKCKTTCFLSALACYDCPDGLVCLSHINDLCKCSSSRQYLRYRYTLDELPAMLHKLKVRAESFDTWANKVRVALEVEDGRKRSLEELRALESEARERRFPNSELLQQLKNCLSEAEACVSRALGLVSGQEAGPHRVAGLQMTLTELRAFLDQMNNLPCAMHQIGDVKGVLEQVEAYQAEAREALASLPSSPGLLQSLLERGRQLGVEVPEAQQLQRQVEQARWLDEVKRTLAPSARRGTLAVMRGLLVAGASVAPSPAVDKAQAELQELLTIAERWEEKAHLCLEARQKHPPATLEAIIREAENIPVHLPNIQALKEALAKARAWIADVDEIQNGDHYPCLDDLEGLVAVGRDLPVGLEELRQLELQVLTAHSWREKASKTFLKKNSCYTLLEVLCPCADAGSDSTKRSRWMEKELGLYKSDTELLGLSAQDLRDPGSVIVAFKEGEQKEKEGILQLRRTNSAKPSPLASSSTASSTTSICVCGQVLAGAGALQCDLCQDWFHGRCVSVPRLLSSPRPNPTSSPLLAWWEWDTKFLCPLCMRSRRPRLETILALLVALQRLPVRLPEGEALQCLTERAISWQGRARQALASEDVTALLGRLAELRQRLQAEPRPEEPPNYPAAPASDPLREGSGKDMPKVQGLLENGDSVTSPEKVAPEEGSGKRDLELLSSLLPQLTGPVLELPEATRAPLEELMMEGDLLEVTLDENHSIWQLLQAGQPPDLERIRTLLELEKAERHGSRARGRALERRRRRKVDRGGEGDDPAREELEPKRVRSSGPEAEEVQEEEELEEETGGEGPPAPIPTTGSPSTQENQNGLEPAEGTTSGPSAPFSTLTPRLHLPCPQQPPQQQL
Sequence of UniProt Q01581 (Q01581 whole entry, looked up): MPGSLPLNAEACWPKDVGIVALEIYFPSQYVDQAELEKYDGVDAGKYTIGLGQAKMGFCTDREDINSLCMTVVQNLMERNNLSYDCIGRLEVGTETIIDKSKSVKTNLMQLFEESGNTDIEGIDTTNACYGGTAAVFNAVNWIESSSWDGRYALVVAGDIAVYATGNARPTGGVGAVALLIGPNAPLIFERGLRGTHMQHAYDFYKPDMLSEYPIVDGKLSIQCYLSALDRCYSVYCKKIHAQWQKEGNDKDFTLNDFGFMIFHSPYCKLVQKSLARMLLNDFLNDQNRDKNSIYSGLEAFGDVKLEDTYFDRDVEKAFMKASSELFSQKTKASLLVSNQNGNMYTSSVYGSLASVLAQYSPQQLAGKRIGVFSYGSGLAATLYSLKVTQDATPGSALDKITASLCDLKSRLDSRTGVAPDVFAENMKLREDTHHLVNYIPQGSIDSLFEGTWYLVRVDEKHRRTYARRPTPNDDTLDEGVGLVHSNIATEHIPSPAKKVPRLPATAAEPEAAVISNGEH
Sequence of UniProt Q9Y2X7 (Q9Y2X7 whole entry, looked up): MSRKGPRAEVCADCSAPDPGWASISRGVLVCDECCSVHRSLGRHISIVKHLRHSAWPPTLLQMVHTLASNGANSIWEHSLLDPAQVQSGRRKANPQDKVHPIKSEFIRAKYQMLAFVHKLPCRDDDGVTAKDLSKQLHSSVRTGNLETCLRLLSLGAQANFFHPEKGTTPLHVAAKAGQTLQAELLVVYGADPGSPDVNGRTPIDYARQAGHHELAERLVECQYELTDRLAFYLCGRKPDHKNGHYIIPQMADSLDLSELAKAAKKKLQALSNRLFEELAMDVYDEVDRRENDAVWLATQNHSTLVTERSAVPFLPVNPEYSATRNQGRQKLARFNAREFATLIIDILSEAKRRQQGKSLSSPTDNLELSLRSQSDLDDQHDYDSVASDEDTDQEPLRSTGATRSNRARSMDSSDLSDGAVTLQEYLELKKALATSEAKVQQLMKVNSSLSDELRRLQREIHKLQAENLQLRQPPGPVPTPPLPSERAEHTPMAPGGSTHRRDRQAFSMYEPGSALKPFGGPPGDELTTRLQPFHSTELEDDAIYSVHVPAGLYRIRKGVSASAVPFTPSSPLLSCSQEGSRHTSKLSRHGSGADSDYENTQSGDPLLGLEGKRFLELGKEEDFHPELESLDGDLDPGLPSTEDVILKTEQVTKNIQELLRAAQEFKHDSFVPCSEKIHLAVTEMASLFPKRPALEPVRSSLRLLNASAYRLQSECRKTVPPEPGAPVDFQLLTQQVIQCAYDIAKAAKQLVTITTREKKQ

Row | Target | log2 fold change [1] | log2 fold change [2] | log2 fold change [3] | log2 fold change [4] | log2 fold change [5] | log2 fold change [6] | log2 fold change [7] | log2 fold change [8] | log2 fold change [9] | log2 fold change [10] | log2 fold change [11] | log2 fold change [12] | log2 fold change [13] | log2 fold change [14] | log2 fold change [15] | log2 fold change [16] | log2 fold change [17] | log2 fold change [18] | log2 fold change [19] | log2 fold change [20]
1 | IRAK4 (UniProt Q9NWZ3) | -0.03 | -0.071 | -0.037 | -0.019 | 0.037 | 0.015 | 0.223 | 0.3 (active) | -0.037 | 0.006 | 0 | 0.195 | 0 | -0.018 | -0.01 | -0.018 | -0.011 | -0.018 | 0.008 | -0.041
2 | GSTP1 (UniProt P09211) | -0.008 | 0.035 | -0.024 | 0.036 | 0.08 | -0.002 | 0.007 | -0.022 | -0.022 | 0 | -0.012 | 0.042 | 0.011 | -0.003 | 0.021 | -0.011 | 0.036 | -0.025 | 0.003 | -0.003
3 | GMPS (UniProt P49915) | 0.014 | -0.025 | 0.004 | 0.029 | -0.013 | -0.007 | -0.009 | -0.003 | 0.017 | -0.004 | -0.034 | 0.003 | 0.009 | 0.013 | 0.006 | -0.032 | 0.025 | -0.024 | 0.015 | 0.02
4 | HIST2H2AA3 (UniProt Q6FI13) | -0.012 | -0.956 | 0.002 | -0.054 | -0.05 | 0.126 | 0.012 | 0.083 | 0.019 | -0.055 | -0.011 | -0.014 | -0.112 | 0.065 | 0 | -0.012 | 0.028 | -0.046 | 0.032 | 0.045
5 | HMGCS1 (UniProt Q01581) | -0.003 | -0.035 | 0.006 | -0.001 | -0.005 | 0.014 | 0.004 | 0.003 | 0.012 | -0.009 | -0.012 | -0.006 | 0.012 | -0.01 | -0.001 | -0.011 | 0.013 | -0.001 | 0.006 | 0.015
6 | IRF2BPL (UniProt Q9H1B7) | 0.024 | 0.102 | 0.037 | 0.022 | -0.034 | 0.002 | -0.008 | -0.002 | 0.027 | -0.027 | 0.052 | 0.004 | 0.039 | 0.026 | -0.026 | 0.02 | -0.018 | 0.045 | 0.029 | -0.038
7 | IMMT (UniProt C9J406) | 0.077 | 0.041 | -0.028 | 0.001 | 0.043 | 0.028 | -0.032 | -0.222 | 0.325 | -0.016 | 0.119 | 0.046 | 0.126 | -0.14 | -0.096 | 0.099 | -0.03 | -0.002 | 0.012 | -0.015
8 | HSPB1 (UniProt P04792) | 0.004 | -0.03 | 0.03 | -0.012 | 0.001 | -0.009 | 0.034 | -0.013 | -0.025 | 0.006 | -0.015 | -0.008 | 0.022 | -0.016 | 0.012 | 0 | 0.016 | -0.117 | 0.006 | 0.003
9 | HNRNPLL (UniProt Q8WVV9) | 0.007 | 0 | 0.011 | 0.009 | -0.017 | -0.019 | -0.035 | 0.006 | -0.009 | -0.026 | -0.024 | 0.016 | 0.005 | 0.005 | -0.004 | -0.019 | -0.012 | 0.026 | 0.024 | 0.021
10 | KDM5C (UniProt P41229) | 0.052 | 0.017 | 0.022 | -0.059 | -0.009 | -0.041 | -0.031 | -0.053 | -0.002 | 0.01 | 0.089 | -0.132 | 0.005 | -0.02 | 0.015 | 0.01 | 0.012 | -0.013 | 0.031 | 0.001
11 | HSP90AA4P (UniProt Q58FG1) | -0.064 | 0.994 | 0.097 | 0.018 | -0.129 | 0.023 | -0.003 | -0.032 | -0.09 | 0.081 | 0.026 | -0.123 | -0.011 | -0.055 | 0.021 | -0.071 | -0.045 | 0.073 | 0.097 | -0.051
12 | INF2 (UniProt Q27J81) | 0.004 | -0.014 | -0.027 | 0.069 | 0.004 | -0.024 | -0.019 | 0.031 | 0.056 | -0.011 | 0.036 | -0.007 | 0.018 | 0.049 | -0.012 | 0.004 | 0.07 | -0.004 | -0.027 | -0.015
13 | HK2 (UniProt P52789) | 0.013 | 0.007 | -0.045 | 0.019 | -0.01 | 0.026 | -0.027 | -0.016 | 0.004 | -0.002 | 0.021 | -0.005 | 0.019 | 0.006 | -0.029 | -0.007 | 0.006 | 0.008 | 0.002 | 0.011
14 | GIT1 (UniProt Q9Y2X7) | -0.003 | 0.011 | -0.039 | 0.054 | -0.014 | -0.014 | -0.009 | 0 | -0.011 | 0.017 | 0.075 | -0.002 | -0.042 | 0.033 | -0.004 | -0.074 | -0.012 | 0.044 | -0.007 | 0.024
15 | HMBOX1 isoform 5 (UniProt Q6NT76) | 0.045 | -0.094 | -0.004 | 0.026 | -0.037 | -0.004 | -0.057 | -0.028 | 0.004 | -0.009 | 0.051 | 0.021 | 0.026 | 0.007 | 0.072 | -0.014 | 0.052 | 0.015 | 0.005 | 0.054
16 | HNRNPD isoform 3 (UniProt Q14103) | -0.056 | -0.133 | -0.1 | -0.181 | -0.036 | -0.11 | 0.021 | 0.108 | -0.043 | -0.057 | -0.081 | -0.065 | -0.046 | 0.104 | -0.026 | -0.096 | -0.052 | 0 | 0.036 | -0.007
